ID4 SMM – binders of human ID4 protein, primary screen, biochemical, small molecule microarray, single point; Flag-ID4 binding, fluorescence F/B; calls only; 1.2% of 31,000 active; AID 624137, 2012; call rule not given here;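 further: a binder raises fluorescence above local background on the spot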
STK33 kin inh – STK33 kinase inhibitors, primary screen, biochemical, luminescence, ADP-Glo, MBP substrate | Serine/threonine-protein kinase 33 (Homo sapiens), Q9BYT3 | inhibition, % at 12.5 µM | 0.44% of 27,000 active | AID 2322, 2010; in the data active means inhibition above about 20%
Target sequence (Q9BYT3 whole entry, looked up): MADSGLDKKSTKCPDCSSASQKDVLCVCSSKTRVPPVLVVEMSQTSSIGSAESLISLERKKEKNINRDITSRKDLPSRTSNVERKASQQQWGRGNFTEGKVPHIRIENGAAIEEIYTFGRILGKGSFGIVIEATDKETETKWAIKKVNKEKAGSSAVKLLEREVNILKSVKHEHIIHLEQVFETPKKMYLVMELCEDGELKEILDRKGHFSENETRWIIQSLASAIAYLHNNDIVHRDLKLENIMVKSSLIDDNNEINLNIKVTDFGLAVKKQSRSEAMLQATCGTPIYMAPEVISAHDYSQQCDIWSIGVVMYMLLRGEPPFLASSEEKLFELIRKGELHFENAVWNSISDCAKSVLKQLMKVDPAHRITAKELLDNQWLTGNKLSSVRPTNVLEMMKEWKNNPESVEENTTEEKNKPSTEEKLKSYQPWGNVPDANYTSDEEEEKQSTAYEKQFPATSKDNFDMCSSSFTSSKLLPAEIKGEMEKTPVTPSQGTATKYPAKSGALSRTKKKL
mut p53 react – mutant p53 pathway re-activators, primary screen, cell-based, SW480, luciferase, single point, HTS. activation, % at 9.98 µM. AID 624151, 2012. 1.5% of 28,000 active. SW480 PUMA-promoter luciferase, p53 mutant reactivation; in the data active means activation above about 52%
* marks the source's active call; other numbers are inactive results; i = inactive; u = inconclusive; x = not tested or not shown; + = active, no number. Only some compounds are listed: those with a hit (about 2.1% of all), similar ones and a draw of the others.

SMILES	ID4 SMM	STK33 kin inh	mut p53 react
COc1ccc(NC(=O)N(C)C[C@@H]2Oc3cc(-c4ccncc4)ccc3S(=O)(=O)N([C@H](C)CO)C[C@H]2C)cc1	+	x	-6
CC(C)Oc1ccc2c(=O)cc(-c3ccccc3)oc2c1	x	1	22
Cc1cccc(NC(=O)CSc2nc(-c3ccccc3)c(-c3ccccc3)[nH]2)c1C	i	0	-9
Cn1nnc2cc(NC(=O)NCc3ccco3)ccc21	i	0	18
Cc1ccc(NC(=O)COc2ccc(Cl)cc2C)c([N+](=O)[O-])c1	i	4	64*
O=C(COc1ccc(Cl)cc1Cl)Nc1ccc(-c2nc3ccccc3s2)c(O)c1	i	5	8
COc1ccc(OC)c(NC(=O)COc2ccc(C(C)(C)C)cc2)c1	i	-3	64*
COc1c(OC)c(O)c2c(=O)cc(-c3ccc(O)cc3)oc2c1OC	i	29*	16
CSc1ncc(Cl)c(C(=O)Nc2nnc(SC/C=C/c3ccccc3)s2)n1	i	-4	-1
COc1ccc(OC)c(NC(=O)c2ccc(C)c(S(=O)(=O)Nc3ccc(C)cc3)c2)c1	+	-2	1
COc1cccc(C(=O)OCc2nc3ccccc3s2)c1	i	0	33
CCOC(=O)c1c(-c2ccc(C)o2)csc1NC(=S)NC(=O)N(C)C	i	3	1
OCC1OC(n2cnc3c(NC4CCCC4)ncnc32)C(O)C1O (stereo unspecified)	i	x	6
C[C@@H]1CCCCO[C@H](CN(C)S(=O)(=O)c2cn(C)cn2)[C@@H](C)CN([C@H](C)CO)C(=O)c2cc(NC(=O)c3ccccc3)ccc2O1	i	1	5
C[C@@H]1CN([C@H](C)CO)C(=O)c2cc(C#Cc3cccnc3)cnc2O[C@H]1CN(C)Cc1cccnc1	i	x	7
O=C(O)CCCc1c[nH]c2ccccc12	+	-1	-10
C[C@@H]1CN([C@@H](C)CO)C(=O)CCCn2nncc2CO[C@@H]1CN(C)C(=O)Nc1ccccc1	x	-3	x
C[C@@H]1CCCCO[C@H](CN(C)C(=O)C2CCCCC2)[C@@H](C)CN([C@@H](C)CO)C(=O)c2cc(NC(=O)c3ccncc3)ccc2O1	+	x	4
C[C@H](CO)N1C[C@H](C)[C@H](CN(C)C(=O)Nc2ccccc2)OCCCC[C@H](C)Oc2ccc(NC(=O)Nc3ccccc3)cc2C1=O	i	x	4
O=C(CSc1nnc(-c2ccc(Cl)cc2)o1)Nc1ccc(I)cc1	i	0	24
COc1cc2ncnc(Nc3cccc(O)c3)c2cc1OC	x	43*	-7
C[C@H](CO)N1C[C@H](C)[C@H](CN(C)Cc2cncnc2)Oc2ncc(C#CC3CCCCC3)cc2C1=O	x	x	-4
C[C@@H]1CN([C@H](C)CO)C(=O)Cc2cc(NS(=O)(=O)c3ccccc3)ccc2O[C@H]1CN(C)C(=O)Nc1ccccc1	i	-1	11
N/C(=N\O)c1ccc(N2CCN(c3ncccc3C(F)(F)F)CC2)nc1	i	x	142*
Cc1noc(C)c1S(=O)(=O)Nc1ccc2c(c1)CC(=O)N([C@@H](C)CO)C[C@H](C)[C@@H](CN(C)S(=O)(=O)c1ccccc1)O2	i	-2	4
SMILES	ID4 SMM	STK33 kin inh	mut p53 react
COc1ccc([Si](C)(C)[C@H]2[C@H](CCn3cc(CCO)nn3)O[C@@]3(C(=O)N(Cc4cccc(N5CCOC5=O)c4)c4ccccc43)[C@@H]2C)cc1	i	21*	x
C[C@@H]1CN([C@@H](C)CO)C(=O)c2cc(NS(C)(=O)=O)ccc2O[C@@H]1CN(C)C(=O)NC1CCCCC1	i	x	-4
COc1ccc(OC)c(NC(=O)c2ccc(Cl)c(S(=O)(=O)Nc3ccc(C)cc3)c2)c1	i	-1	-3
CNc1ccccc1C(=O)OC1OC(C)C(O)C(O)C1O (stereo unspecified)	+	0	12
COc1cc2c(cc1OC)CN(C(=O)[C@H]1[C@@H]3C(=O)O[C@@H](c4ccccc4)[C@@H](c4ccccc4)N3[C@@H](c3ccc(OCCO)cc3)[C@]13C(=O)Nc1ccc(C#CC4=CCCCC4)cc13)CC2	i	22*	x
O=C(N[C@H]1CC[C@H](CC(=O)N2CCc3ccccc3C2)O[C@@H]1CO)C1CCC1	i	x	x
O=C(NCCN1CCOCC1)c1ccc(Cl)c(S(=O)(=O)N2CCOCC2)c1	+	-2	-10
Cc1ccccc1NC(=O)c1ccc(C)c(S(=O)(=O)Nc2cc([N+](=O)[O-])ccc2C)c1	+	-2	1
CC(C)n1cnc2c(NCc3ccccc3)nc(NCCCO)nc21	x	x	-7
COc1ccccc1CCNC(=O)c1cc(-c2ccccn2)nc2ccc(Br)cc12	i	3	-19
CC(=O)C(C)Sc1ncnc2sc(-c3ccccc3)cc12 (stereo unspecified)	i	u	73*
C[C@@H]1CCCCO[C@H](CN(C)C)[C@H](C)CN([C@@H](C)CO)C(=O)c2cc(NC(=O)Nc3ccc(F)cc3)ccc2O1	i	x	-10
COc1ccc(Cl)c(Cn2c(NC3CCCCC3)nc3c2c(=O)n(C)c(=O)n3C)c1	i	-1	-2
C[C@@H]1CN([C@@H](C)CO)S(=O)(=O)c2ccc(/C=C/c3ccccc3)cc2O[C@H]1CN(C)Cc1ccc(C(=O)O)cc1	+	x	-5
COc1ccc(NC(=O)N(C)C[C@H]2OCCCC[C@@H](C)Oc3ccc(NC(=O)Nc4ccccc4)cc3C(=O)N([C@H](C)CO)C[C@@H]2C)cc1	x	1	x
COc1cccc(S(=O)(=O)N(C)C[C@H]2Oc3ncc(-c4cccc(C(=O)N(C)C)c4)cc3C(=O)N([C@H](C)CO)C[C@@H]2C)c1	+	x	3
CS(=O)(=O)Nc1ccc(S(=O)(=O)NCC2CCCO2)cc1 (stereo unspecified)	i	-1	-4
COc1ccc(CN(C)C[C@@H]2Oc3ccc(NC(=O)Nc4ccc(F)cc4)cc3C(=O)N([C@@H](C)CO)C[C@H]2C)cc1	i	x	-2
COc1ccc(S(=O)(=O)N(C)CC(=O)Nc2ccccc2)cc1C	i	0	-13
CNC[C@H]1Oc2c(NC(=O)c3cnccn3)cccc2C(=O)N([C@H](C)CO)C[C@H]1C	i	x	8
O=C(CC1c2ccccc2Oc2ccccc21)Nc1ccc(Cc2ccncc2)cc1	i	4	-40
O=C1Oc2cc(O)cc(O)c2[C@@H](c2ccc(O)cc2)[C@H]1[C@H]1C(=O)Oc2cc(O)cc(O)c2[C@H]1c1ccc(O)cc1	x	28*	-1
Cc1ccc(-c2nc(S(=O)(=O)c3ccc(F)cc3)c(NCc3ccco3)o2)cc1	i	1	-1
CN1N=C(c2coc3ccccc23)CC1(O)C(F)(F)F (stereo unspecified)	i	x	73*
C[C@H]1CN([C@@H](C)CO)C(=O)c2cc(NC(=O)NC3CCCCC3)ccc2O[C@@H]1CN(C)Cc1ccc(C(=O)O)cc1	i	x	0
CNC[C@@H]1Oc2ncc(-c3ccc(OC)cc3)cc2C(=O)N([C@H](C)CO)C[C@H]1C	+	x	23
Cc1ccc(NC(=O)COc2ccc(Br)cc2C)c([N+](=O)[O-])c1	i	4	45
COc1ccc([N+](=O)[O-])cc1NC(=O)COc1ccc(C(C)(C)C)cc1	i	0	u
O=C(Cn1c(=O)oc2ccccc21)Nc1sc2c(c1C(=O)O)CCCC2	+	-1	3
